# Source: PubChem
# Sm TGR block = blocks Schistosoma mansoni thioredoxin glutathione reductase; Q962Y6; purified TGR, DTNB reduction, TNB absorbance 405 nm; Potency, µM (highest dose often 114 µM), for the others: top-dose activity change, negative = inhibition, most hits filed as inhibitors; actives 3% (n = 360,000); AID 485364; note: nearly all actives have a fitted effect of over 60% in size
#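 First, TGR (20 nM dispensed) and NADPH were mixed with compound. Second, a 15 min room-temperature incubation followed. Third, further NADPH and then DTNB were added to start the reaction. Finally, TNB absorbance was monitored kinetically.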
# FMDV inh = blocks foot and mouth disease virus. Potency, µM (highest dose often 57.9 µM), inactives show at the highest dose activity change, negative = inhibition, actives largely listed as inhibitors. FMDV antiviral cell-based qHTS. actives 1.2% (n = 410,000); calls by dose curve; tested in HEK293T cells; note: read-out not given here; nearly all actives have a fitted effect of over 45% in size
# RE007 growth inh = less growth of the S. pombe RE007 Vpr strain. S. pombe RE007 Vpr strain, BacTiter-Glo ATP luminescence, 24 h. Potency, µM (doses to about 92.2 µM), for inactives: at the highest dose activity change, negative = less growth, most hits filed as inhibitors. actives 0.21% (n = 360,000); active = well fitted falling curve with a large enough effect; inconclusive = small, poorly fitted or top-dose-only effect; inactive = no such curve, though single readings can be large or run the other way; note: nearly all actives have a fitted effect of over 50% in size
#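 Fission yeast RE007 carrying one integrated HIV-1 vpr copy, seeded at OD 0.01 in PMG+AL medium with 23 nL pinned compound. Grown 24 h at 30 degrees; viability read by BacTiter-Glo luminescence after 5 min.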
# Marburg entry inh = Marburg virus entry inhibition. Potency, µM (top dose mostly 37.8 µM), without a hit: top-dose activity change, negative = inhibition, actives largely listed as inhibitors. actives 1.8% (n = 300,000). Marburg virus pseudotyped entry inhibition, cell reporter. AID 540276; calls by dose curve; tested in HEK293 cells
# HCV inhibitor = inhibitors of hepatitis C virus infection; actives 3.4% (n = 340,000); AID 651820; Huh7.5.1 HCVcc-Cre infection, luciferase reporter, 44 h; Potency, µM (doses to about 41.8 µM), inactives show top-dose activity change, negative = inhibition, most hits filed as inhibitors
#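 A cell-based infection assay in which seeded cells (1,000 per well) receive test compound after 4 h, are inoculated with HCVcc-Cre at approximately 0.5 moi, and are incubated 44 h before luminescence detection.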
# LASV entry inh = blocks Lassa virus binding to or entry into cells. Lassa virus pseudotype entry inhibition, cell reporter. Potency, µM (doses to about 37.9 µM), for inactives: at the top dose activity change, negative = inhibition, usual class: inhibitors. actives 1.2% (n = 300,000). AID 540256; calls by dose curve; tested in HEK293 cells; note: nearly all actives have a fitted effect of over 50% in size
# Numbers without * were called inactive; ? = inconclusive; · = no result given; [ ] = another dose, or the depositor's remark. Most compounds without a hit are left out; they make up all but 7.2% or so of the library. Unless noted, calls come from the whole dose curve; as a rule, active = well fitted curve in the direction sought with a large enough effect; inconclusive = small, poorly fitted or top-dose-only effect, or another doubt; inactive = no such curve, though single readings can be large; an effect the other way counts as inactive or inconclusive. % is set by controls: 0 for no effect and ±100 for the full control effect; potency is the fitted concentration of half-maximal effect.
SMILES,Sm TGR block,FMDV inh,RE007 growth inh,Marburg entry inh,HCV inhibitor,LASV entry inh
COC(=O)c1ccc(CSc2nc3c([nH]c4ccccc43)c(=O)n2-c2cccc(OC)c2)o1,14%,0%,·,·,·,-17%[46.1 µM]
O=C(C[n+]1ccc(C(=O)NCc2ccccc2)cc1)c1ccc(OC(F)F)cc1,1%,-3%,6%,1%[46.1 µM],12%,0%[46.1 µM]
Cc1ccc2nc3c(c(Nc4ccc5c(c4)OCCO5)c2c1)CCC3,6%,-44%,0%,?,?,14µM*
CCC(=O)c1cn(CC(=O)Nc2ccccc2)c2ccccc12,3%,-6%,0%,?,-11%,?
Oc1ccc(CNc2cccc(C(F)(F)F)c2)c2cccnc12,0.32µM*,·,·,·,·,·
CCOC(=O)/C(C#N)=C/c1cc(C)n(-c2ccccc2)c1C,-3%,0%,8%,?,32µM*,?
Cc1ccc(-c2nnc3ccccc3c2C(=O)Nc2ccc(F)cc2)cc1,3%,66%,·,·,·,?
CC(=O)c1cccc(N(C(=O)CNC(=O)c2ccco2)C(C(=O)NC2CCCC2)c2ccc(C)o2)c1 (stereo unspecified),3%,1.8µM*,15%,5%[46.1 µM],-7%,9%
COc1cccc2c1C(=O)c1c(O)c3c(c(O)c1C2=O)CC(O)(C(C)=NO)CC3OC1CC(N)C(O)C(C)O1 (stereo unspecified),·,25%,-3%,?,?,?
CCOc1ccc2nc(N(CCN(C)C)C(=O)c3ccc4c(c3)CCCC4)sc2c1,17%,-21%,-18%,?,?,?
COc1ccccc1NC(=O)c1c(C)cc(C)nc1SCC(=O)Nc1cccc(C)c1,-1%,-9%,·,-21%[46.1 µM],·,?
O=C(COC(=O)CCS(=O)(=O)c1ccccc1)Nc1ccccc1,8.9µM*,-8%,-3%,·,19%,·
Cc1ccc(NNC(=O)c2ccno2)cc1Cl,-2%,-19%,25%,·,11µM*,·
Cc1cccc(NC(=O)Cn2c(=O)nc(-c3ccccc3)c3ccccc32)c1C,2%,0%,·,·,·,?
CCCCCC[N+](C)(C)CC/C=C1/c2ccccc2Sc2ccc(Cl)cc21,-10%,0%,25%,·,-9%,·
NS(=O)(=O)c1ccc(NC2=CC(c3ccc([N+](=O)[O-])cc3)N(c3ccc(S(N)(=O)=O)cc3)C2=O)cc1 (stereo unspecified),18µM*,-17%,16%,·,3%,·
O=C(N/N=C/c1ccc2c(c1)OCO2)c1cc(-c2ccccc2)nc2ccccc12,4%,4%,18%,?,6%,?
COc1ccc(-c2cn3c(n2)sc2cc(C(=O)N4CCCCC4)ccc23)cc1,-5%,-20%,·,·,·,-21%[46.1 µM]
O=C1C=C(N(CCO)Cc2ccccc2)c2ccccc2C1=O,?,14µM*,-30%,?,?,4.5µM*
COc1ccc2sc(-c3ccc(N(C)C)cc3)c(C#CCCO)c2c1,-21%,13%,-8%,·,1.4µM*,·
O=C(c1cccs1)N1N=C(c2ccc(O)cc2)CC1c1ccccc1 (stereo unspecified),6%,0%,1%,22%,?,?
Cc1cc(C(=O)CS(=O)(=O)c2ccccc2)cc(C)c1OC(=O)N(C)C,-8%,24%,5%,?,-10%,-19%[46.1 µM]
O=C(NC1CCCCCCC1)C1CCN(c2nc3ccccc3o2)CC1,0%,14µM*,-9%,?,?,?
O=[N+]([O-])c1ccc(N/N=C/c2ccc[nH]2)cc1,-6%,0%,0%,?,1µM*,?
COc1ccc(-c2cnnc(N/N=C/c3ccc(O)c(O)c3)n2)cc1,-7%,-11%,-27%,?,-28%,4.6µM*
SMILES,Sm TGR block,FMDV inh,RE007 growth inh,Marburg entry inh,HCV inhibitor,LASV entry inh
CC1CCN(C(=O)Cn2cc(SCC(=O)Nc3ccccc3C(F)(F)F)c3ccccc32)CC1,-13%,?,·,·,·,-16%[46.1 µM]
COc1ccccc1CNC(=O)CCCn1c(=O)c2ccccc2n(CC(=O)Nc2c(C)cc(C)cc2C)c1=O,0%,-20%,·,-8%[46.1 µM],·,-7%[46.1 µM]
COc1cccc(OCc2cc(C(=O)NCc3cnc4ccccn34)no2)c1,3%,?,-14%,·,8.9µM*,·
Cc1ccc(Cn2c(CO)cnc2SCC(=O)NCc2ccccc2Cl)cc1,-1%,-20%,·,·,·,11%[46.1 µM]
CCN(CC)CCCNC(=O)CCc1c(C)nc2c(c1C)c(=O)n(C)c(=O)n2C,-2%,-14%,·,2%[46.1 µM],·,5%[46.1 µM]
COc1ccc(CNC(=O)C(C)N2C(=O)NC(c3ccccc3)(c3ccccc3)C2=O)cc1 (stereo unspecified),-2%,0%,-5%,·,-14%,·
CC(=O)c1c(C)[nH]c(C(=O)OCC(=O)N2CCN(S(=O)(=O)c3ccc(C)cc3C)CC2)c1C,?,20µM*,4%,-28%,?,?
COC(=O)c1sc(NC(=O)c2cc(-c3ccccc3)nc3ccccc23)c(C#N)c1C,-10%,3.2µM*,5%,?,11µM*,?
CCOc1ccc(-n2c(=O)c3c(C)c(C)sc3n(CC(=O)N3CCC(C)CC3)c2=O)cc1,5%,-19%,·,-8%[46.1 µM],·,2%[46.1 µM]
Cc1ccc(NC(=O)Cn2cc(S(=O)(=O)N3CCN(c4ccccc4F)CC3)c3ccccc3c2=O)cc1F,-2%,-11%,·,?,·,-2%[46.1 µM]
CS(=O)(=O)N(Cc1ccccc1)c1ccc(C(=O)Nc2ccc(C(N)=O)cc2)cc1,-60%,-5%,12%,·,17%,·
Cc1ccc(C(=O)Nc2ccc3c(c2)OCCO3)c(C)c1,11%,?,6%,1.3µM*,-16%,?
O=C(O)CCC(=O)Nc1nnc(C(F)(F)F)s1,0%,-1%,7%,8%[46.1 µM],0%,-3%
Cn1c(CNc2nc3ccccc3n2CCN2CCCCC2)nc2ccccc21,-1%,-11%,?,2.8µM*,?,-6%
COc1cc(-c2c(OC)cccc2OC)cc2c1OCCN(Cc1cn[nH]c1-c1ccc(Cl)cc1)C2,·,-1%,·,·,·,·
COc1ccc(N2CCN([C@H]3CC(=O)NC3=O)CC2)cc1,·,·,·,-7%,·,·
